Screens as filed in PubChem BioAssay.
Rows were chosen to be rich in hits. Some 1% of all compounds tested hit in one or more screens of this group.
DUSP3 inh – VHR1 phosphatase inhibitors, primary screen, biochemical, absorbance, uHTS; recombinant VHR phosphatase, pNPP absorbance; inhibition, % at 13.3 µM; hit rate 0.52% among 290,000; AID 1654, 2009; in the data active = inhibition above about 50%
Yp Topo-I inh – Yersinia pestis topoisomerase I inhibitors, primary screen, biochemical, cleavage product accumulation, plate reader, single point; DNA topoisomerase I (Yersinia pestis CO92); Y. pestis Topo-I cleavage product accumulation; activity, % at 10 µM; hit rate 0.064% among 360,000; in the data active = activity above about 50%, passing the limit was not always enough
TcdB inh – TcdB glycohydrolase inhibitors, primary screen, biochemical, single point, plate reader; AID 652162, 2013; TcdB glycohydrolase enzymatic assay; inhibition, % at 9.99 µM; Toxin B (Clostridioides difficile), P18177; hit rate 0.24% among 350,000; in the data active = inhibition above about 10%
FadD28 binding – inhibitors of FadD28 bisubstrate probe binding, primary screen, biochemical, fluorescence polarization, single point | Mycobacterium tuberculosis FadD28 fatty-acid-AMP ligase | inhibition, % at 12.5 µM | hit rate 0.22% among 360,000 | AID 588549, 2011; in the data active = inhibition above about 8.5%, passing the limit was not always enough
MazEF act – activators of E. coli MazEF toxin-antitoxin RNase, primary screen, biochemical, fluorescence, uHTS; Endoribonuclease toxin MazF (Escherichia coli (strain K12)), P0AE70; FAM/BHQ RNA-DNA oligo cleavage fluorescence, 5 h; activation, % at 20 µM; hit rate 0.32% among 350,000; AID 504720, 2011; in the data active = activation above about 50%
BioA inh – M. tuberculosis BioA enzyme inhibitors, primary screen, biochemical, plate reader, single point, HTS; 7,8-diaminopelargonic acid synthase BioA (Mycobacterium tuberculosis); purified M. tuberculosis BioA enzyme; inhibition, % at 9.99 µM; hit rate 0.096% among 360,000; AID 602481, 2012; in the data active = inhibition above about 40%
Each line names hits and unclear results; the compound was inactive in the other large screens; ! = not active in a repeat.

Cn1nc([N+](=O)[O-])c(C(C#N)c2nc3ccccc3n2C)c(Cl)c1=O (stereo not given)	FadD28 binding 12 (no result: TcdB inh, BioA inh)
C=CCn1c(CCNC(=O)c2cccs2)nnc1SCC(=O)c1ccc(Cl)cc1	none (no result: TcdB inh)
O=C(Cc1ccccn1)c1ccncc1	TcdB inh 10 (no result: DUSP3 inh)
O=C1/C(=C/c2cccnc2)SC(=NCc2ccccc2)N1Cc1ccccc1	TcdB inh 10.1 (no result: BioA inh)
Cc1ccccc1S(=O)(=O)NCC[C@@H]1CC[C@H](NS(=O)(=O)c2ccccc2C)[C@@H](CO)O1	none (no result: DUSP3 inh, Yp Topo-I inh, FadD28 binding, MazEF act)
CC(C)NC(=O)N[C@H]1CC[C@@H](CCNS(=O)(=O)Cc2ccccc2)O[C@@H]1CO	none (no result: DUSP3 inh, Yp Topo-I inh, FadD28 binding, MazEF act)
Cc1ccc(-n2nnnc2SCC(=O)c2c(N)n(C3CC3)c(=O)[nH]c2=O)cc1C	MazEF act 56.7 (no result: DUSP3 inh)
COc1ccc(C=NNC(=S)Nc2ccc(F)cc2)cc1OC	none (no result: DUSP3 inh)
COc1ccc(/C=C2\SC(=S)N(CCC(=O)Nc3ccc(C(=O)O)cc3)C2=O)cc1	DUSP3 inh 52
O=C(N/N=C/c1cccc(OC(=O)c2ccccc2Cl)c1)c1cccnc1	BioA inh 50
COc1ccc(-c2cn(C[C@@H](Cc3ccccc3)NC(=O)Nc3ccccc3)nn2)cc1OC	none (no result: DUSP3 inh, Yp Topo-I inh, FadD28 binding, MazEF act)
O=C(NC1CCCC1)C(c1cccnc1)N(Cc1ccccc1)C(=O)c1csnn1 (stereo not given)	DUSP3 inh 53
C[C@H](CO)N1C[C@H](C)[C@@H](CN(C)C(=O)CN2CCOCC2)Oc2ncc(/C=C/c3ccccc3)cc2C1=O	none (no result: DUSP3 inh, Yp Topo-I inh, FadD28 binding, MazEF act)
O=C(CN1CCN(Cc2ccccc2)C1=O)NCCCN1CCOCC1	DUSP3 inh 50
CCOc1ccc(S(=O)(=O)NCc2ccccc2Cl)cc1C(N)=O	TcdB inh 19.6 (no result: BioA inh)
C=CCNc1nc(-c2ccc(O)c(C(N)=O)c2)cs1	none (no result: TcdB inh)
Cn1c(-c2cccc(OCc3ccccc3)c2)nc2c1c(=O)[nH]c(=O)n2Cc1ccccc1	MazEF act 62 (no result: TcdB inh)
CN(C)C(=O)c1ccc(-c2cccc(-c3nc(C(=O)N(C)C)cc4c3[C@H](CCO)N([S@@](=O)C(C)(C)C)C4)c2)cc1	none (no result: DUSP3 inh, Yp Topo-I inh, FadD28 binding, MazEF act)
COc1ccc2c3c(n(C)c2c1)[C@@H](CO)NCC31CCN(C(=O)c2ccc(F)cc2)CC1	none (no result: DUSP3 inh, Yp Topo-I inh, FadD28 binding, MazEF act, BioA inh)
C[C@@H]1CN([C@H](C)CO)C(=O)c2cc(NS(=O)(=O)c3ccccc3)ccc2O[C@@H]1CN(C)C(=O)Nc1ccc2c(c1)OCO2	none (no result: DUSP3 inh, Yp Topo-I inh, FadD28 binding, MazEF act)
COc1cc(/C=C2\CCCc3c2nc2ccccc2c3C(=O)O)cc(Br)c1O	FadD28 binding 12.3
N#CC1=C(N)C(C#N)(C#N)[C@H](c2ccncc2)[C@H]2CN(C(=O)OCc3ccccc3)CC=C12	DUSP3 inh 53.8 (no result: TcdB inh)
O=c1oc(-c2ccc(Br)cc2)nc2ccccc12	TcdB inh 12.3
Cc1ccc(C(=O)N/N=C/c2ccc(OC(=O)c3ccccc3Cl)cc2)cn1	none
O=c1[nH]c(C2CCN(S(=O)(=O)c3ccc4c(c3)OCCO4)CC2)nc2c1nnn2Cc1ccccc1	DUSP3 inh 52.9 (no result: FadD28 binding)
CCCC(=O)N1CC2(CN(C(=O)NC(C)C)C2)c2c(n(C)c3cc(OC)ccc23)[C@H]1CO	none (no result: DUSP3 inh, Yp Topo-I inh, FadD28 binding, MazEF act, BioA inh)
Cc1noc(C)c1NC(=O)Nc1ccc2c(c1)CC(=O)N([C@H](C)CO)C[C@H](C)[C@@H](CN(C)Cc1ccc(C(F)(F)F)cc1)O2	none (no result: DUSP3 inh, Yp Topo-I inh, FadD28 binding, MazEF act)
CCCOc1ccc(C(=O)Nc2ccc(S(=O)(=O)Nc3cc(C)nc(C)n3)cc2)cc1	DUSP3 inh 52.4
COc1ccc(N=C2NC(=O)/C(=C/c3ccc(O)c(OC)c3)S2)cc1	FadD28 binding 12 (no result: BioA inh)
CC[C@]12c3[nH]c4cc(-c5ccco5)ccc4c3CCN1C(=O)[C@@H](CC(=O)NCCCN(C)C)C[C@@H]2C(=O)N1CCN(C(=O)c2ccco2)CC1	MazEF act 53 (no result: DUSP3 inh)
COCc1ccc(CN2CCC(N3CCC(C(=O)N4CCCC4)CC3)CC2)o1	DUSP3 inh 52
O=C(Nc1ccc(F)cc1)N[C@@H]1C[C@@H]2O[C@H](CO)CC[C@@H]2O[C@@H]1CCc1ccc(-c2ccccc2)cc1	none (no result: DUSP3 inh, Yp Topo-I inh, FadD28 binding, MazEF act, BioA inh)
Cc1nc2sc(C(=O)OCC(=O)N3c4ccccc4CC3C)c(C)c2c(=O)[nH]1 (stereo not given)	MazEF act 72.2 (no result: BioA inh)
C[C@@H]1CN([C@@H](C)CO)S(=O)(=O)c2ccc(-c3ccncc3)cc2O[C@H]1CN(C)C(=O)CN(C)C	none (no result: DUSP3 inh, Yp Topo-I inh, FadD28 binding, MazEF act)
Cc1nn(C2CC(O)C(O)C(CO)O2)c(=O)[nH]c1=O (stereo not given)	TcdB inh 13 (no result: DUSP3 inh, BioA inh)
O=C(C1CCOCC1)N1CC[C@@H]2[C@@H](CO)Nc3ccc(-c4ccc(F)cc4)cc3[C@@H]21	TcdB inh 10 (no result: DUSP3 inh, Yp Topo-I inh, FadD28 binding, MazEF act)
COC(=O)c1ccc(NC(=S)Nc2ccc(O)cc2)cc1	TcdB inh 10.1 (no result: BioA inh)
COc1ccc(/C=C/C(=O)N(C)Cc2cccs2)cc1S(=O)(=O)N1CCOCC1	FadD28 binding 26
CCCNC(=O)C[C@@H]1CC[C@H]2[C@@H](COc3ccc(NC(=O)c4ccc(Cl)cc4)cc3C(=O)N2C)O1	none (no result: DUSP3 inh, Yp Topo-I inh, TcdB inh, FadD28 binding, MazEF act)
COc1ccc(CNS(=O)(=O)CCNCc2ccccc2OC)cc1	none (no result: DUSP3 inh)
CCC(=O)N1CCC2(CC1)CN(CC1CCOCC1)[C@H](CO)c1c2c2ccc(OC)cc2n1C	none (no result: DUSP3 inh, Yp Topo-I inh, FadD28 binding, MazEF act, BioA inh)
O=C(NNC(=O)C1CC(=O)N(Cc2ccccc2)C1)c1ccc(Br)cc1 (stereo not given)	DUSP3 inh 57
O=C(N/N=C/c1cc(Br)c(O)c(Br)c1O)c1ccc2c(c1)OCCO2	FadD28 binding 12.4
C[C@H](NC(=O)C[C@@H]1C[C@@H]2c3cc(NC(=O)C4CCOCC4)ccc3O[C@@H]2[C@H](CO)O1)c1ccccc1	none (no result: DUSP3 inh, Yp Topo-I inh, FadD28 binding, MazEF act)
COc1ccc(CNC(=O)Cc2cn(C)c3ccccc23)c(OC)c1	TcdB inh 28
O=C(CSc1nc2ccccc2[nH]1)NC1CCCc2ccccc21 (stereo not given)	TcdB inh 13.2, FadD28 binding inconclusive (no result: BioA inh)
Cc1noc(NS(=O)(=O)c2ccc(NC(=O)/C=C/c3ccc(Br)cc3)cc2)c1C	FadD28 binding 9.7
CO[C@@H]1CN(C)C(=O)c2ccc(NC(=O)Nc3ccccc3)cc2OC[C@@H](C)NC[C@@H]1C	none (no result: DUSP3 inh, Yp Topo-I inh, FadD28 binding, MazEF act, BioA inh)
CN(C)c1ccc(NC(=O)c2ccc(N3CCOCC3)nc2)cc1	DUSP3 inh 52
CO[C@@H]1CN(C)C(=O)c2ccc(NC(=O)C3CCOCC3)cc2OC[C@@H](C)N(C(=O)c2ccccc2)C[C@H]1C	none (no result: DUSP3 inh, Yp Topo-I inh, TcdB inh, FadD28 binding, MazEF act)
COc1cccc(C(=O)/C=C/Nc2ccc(S(=O)(=O)Nc3onc(C)c3C)cc2)c1	none (no result: BioA inh)
COc1ccc2c3c(n(C)c2c1)[C@H](CO)N(Cc1ccc(F)cc1)CC31CN(C)C1	none (no result: DUSP3 inh, Yp Topo-I inh, FadD28 binding, MazEF act, BioA inh)
C[C@H](CO)N1C[C@H](C)[C@H](CN(C)C(=O)Nc2ccc3c(c2)OCO3)Oc2ccc(NC(=O)Nc3cccc4ccccc34)cc2CC1=O	none (no result: DUSP3 inh, Yp Topo-I inh, FadD28 binding, MazEF act)
CSc1nc(-c2ccc(N(C)C)cc2)c(C#N)c(=O)n1C	MazEF act 136.0
CCC(NS(=O)(=O)c1ccc(C)cc1)C(=O)N1CCN(c2ccccn2)CC1 (stereo not given)	DUSP3 inh 50
CC(C)NC(=O)Nc1ccc2c(c1)C(=O)N([C@H](C)CO)C[C@@H](C)[C@H](CN(C)Cc1ccc(Cl)c(Cl)c1)OCCCC[C@H](C)O2	none (no result: DUSP3 inh, Yp Topo-I inh, FadD28 binding, MazEF act)
CN(C)C(=O)CCc1ccc2c3c([nH]c2c1)[C@]1(CCC2CCCC2)[C@@H](C(=O)N2CCOCC2)C[C@H](CC(=O)NCCN2CCOCC2)C(=O)N1CC3	none (no result: DUSP3 inh)
CCN1CCN(C(=O)CN2C(=O)COc3ccc(S(=O)(=O)N4CCOCC4)cc32)CC1	DUSP3 inh 57
